The other results are listed elsewhere or left out. Activity calls are given as the source filed them. Cut-off read from the data, not from the text of the source, unless noted: active = inhibition above about 40%; inactive = the rest.

The nature of experiment [1]: NF-kB reporter suppression in CF airway cells – cell-based, GFP fluorescence, single concentration, confirmation (AID 602472).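 Note: stimulus PAF is a Pseudomonas aeruginosa filtrate and not platelet activating factor; plate controls were DMSO wells with stimulus for no effect and unstimulated DMSO wells for full effect.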 As to conditions: KKLEB CF airway cells, PAF-induced NF-kB-GFP fluorescence, overnight; at 5 µM; stronger effect = higher value.
Experiment [2] is described as follows: NFkB reporter suppression in cystic fibrosis bronchial cells – cell-based, uHTS hits, panel, cytotoxicity readout, dose response (AID 624344). The conditions noted are these: CF bronchial epithelial cells, PAF-induced NFkB reporter inhibition, with PAF, run 1; at 79 µM (top of the series) unless noted.
Experiment in experiment [3]: as above
As to conditions: CF bronchial epithelial cells, PAF-induced NFkB reporter inhibition, with PAF, run 2; at 79 µM (top of the series) unless noted.

Experiment [4] is described as follows: HIF-2a driven luciferase blockers, single dose – luminescence, 786-0 RCC cells, confirmation (AID 651580;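 active = mean inhibition across four replicates of at least 40 percent at the single tested concentration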). As to conditions: HIF-2a luciferase reporter luminescence, overnight, at 18.8 µM, stronger effect = higher value.
Experiment [5] can be described thus: HIF-1a luciferase reporter signal reduction – MiaPaCa-2 cells, single concentration, counter-screen for HIF-2a inhibitor project, confirmation (AID 651589;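 active = mean inhibition of the reporter signal across four replicates at the single tested dose of 50% or more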). As to conditions: MiaPaCa-2 HIF-1a luciferase reporter, desferoxamine, overnight; at 18.8 µM; stronger effect = higher value. A general note: Reporter assays use an easily measured gene product as a stand-in for the process of interest.

The target of experiment [6] is PEG-3 (UniProt Q6IN02). Put plainly: inhibition of PEG-3 promoter-driven reporter – cell-based, HeLa, luciferase, CREF/GAPDH counter-screen panel, dose response (AID 624167). As to conditions: CREF/GAPDH counter-screens; HeLa PEG-Prom luciferase reporter, overnight, run 1, dose range 1, at 100 µM (top of the series) unless noted. For orientation: Counterscreens check selectivity or assay interference.

Experiment [7] addresses PEG-3 (UniProt Q6IN02). Described as above. The conditions noted are these: CREF/GAPDH counter-screens; HeLa PEG-Prom luciferase reporter, overnight, run 2, dose range 1, at 100 µM (top of the series) unless noted.
Experiment [8] deals with Tumor necrosis factor receptor superfamily member 10B (Homo sapiens) (UniProt O14763). Put plainly: viability loss of caspase-8 NB7 cells with TRAIL – with/without TRAIL, luminescence panel, confirmation (AID 651596; in the data active = activity above about 50%). As to conditions: NB7 neuroblastoma + caspase-8, TRAIL sensitization, NB7 Caspase-8, with TRAIL, mean of runs, at 10 µM, stronger effect = higher value.
Experiment in experiment [9]: as above
The conditions noted are these: NB7 neuroblastoma + caspase-8, without TRAIL, NB7 Caspase-8, without TRAIL, mean of runs, at 10 µM.

PEG-3, sequence (Q6IN02 whole entry, looked up): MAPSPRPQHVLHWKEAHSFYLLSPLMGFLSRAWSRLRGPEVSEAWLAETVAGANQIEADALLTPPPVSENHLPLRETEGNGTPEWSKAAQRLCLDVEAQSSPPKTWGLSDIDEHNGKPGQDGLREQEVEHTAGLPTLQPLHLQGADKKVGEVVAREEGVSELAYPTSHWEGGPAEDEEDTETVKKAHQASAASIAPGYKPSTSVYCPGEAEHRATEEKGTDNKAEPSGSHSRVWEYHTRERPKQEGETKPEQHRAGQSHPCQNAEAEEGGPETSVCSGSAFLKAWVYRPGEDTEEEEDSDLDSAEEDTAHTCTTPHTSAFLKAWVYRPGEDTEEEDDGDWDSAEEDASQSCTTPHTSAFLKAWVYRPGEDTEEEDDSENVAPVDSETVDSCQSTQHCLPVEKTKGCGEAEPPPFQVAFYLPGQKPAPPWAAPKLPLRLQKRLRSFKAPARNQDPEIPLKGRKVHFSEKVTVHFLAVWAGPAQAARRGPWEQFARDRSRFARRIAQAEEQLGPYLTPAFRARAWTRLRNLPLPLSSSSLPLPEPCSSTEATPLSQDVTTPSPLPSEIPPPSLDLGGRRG
Tumor necrosis factor receptor superfamily member 10B (Homo sapiens), sequence (O14763 whole entry, looked up): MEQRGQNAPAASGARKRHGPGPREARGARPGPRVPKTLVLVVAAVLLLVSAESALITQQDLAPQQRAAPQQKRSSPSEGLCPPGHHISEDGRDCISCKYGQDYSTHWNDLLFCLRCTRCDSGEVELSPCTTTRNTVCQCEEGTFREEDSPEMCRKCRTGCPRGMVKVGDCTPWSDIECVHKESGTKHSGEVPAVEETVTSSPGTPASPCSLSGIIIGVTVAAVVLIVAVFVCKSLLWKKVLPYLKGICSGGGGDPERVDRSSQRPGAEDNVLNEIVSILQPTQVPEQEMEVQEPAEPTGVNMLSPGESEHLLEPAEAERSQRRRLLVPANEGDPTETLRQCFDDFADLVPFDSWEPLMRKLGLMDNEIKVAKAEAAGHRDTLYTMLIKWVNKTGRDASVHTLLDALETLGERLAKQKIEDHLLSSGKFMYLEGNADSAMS

By inhibition is commonly meant the relative decrease from the control value, in per cent. For the compound `CCSc1nsc(NC(=O)Nc2cccc(C(C)=O)c2)n1`, the inhibition in experiment [1] is 98.9% (active); in experiment [2], 117%; in experiment [3] it was 97%.
Taken in the same sequence, the figures for `O=C(NNc1ccccc1Cl)C(O)(c1cccc(C(F)(F)F)c1)c1cccc(C(F)(F)F)c1` were 63% (active), 115% and 105%.
On the same counts, the results for `CC(C)C[C@H]1CNC(=S)N1C[C@H]1CCCN1C[C@H](Cc1ccc(O)cc1)N1C[C@H](Cc2ccc(O)cc2)N(CC2CCCCC2)C1=S` are 56.7% (active), 104% and 111%.
Taken in the same sequence, the figures for `CCc1ccc(N(CC)c2ncnc3nc[nH]c23)cc1` were 62.6% (active), 101% and 99.3%.
As for `COc1cc(C2c3cc4c(cc3C(O)C3COC(=O)C23)OCO4)cc(OC)c1OC` (stereo not drawn), the inhibition in experiment [1] was 83.3% (active); in experiment [2], -0.395%; in experiment [3], 37.3%.
With `COc1ccc(CNC(=O)/C(C#N)=C/c2cccc(OC)c2OC)cc1`, the inhibition in experiment [1] is 34.1% (inactive).
`Cc1ccc(NC(=O)Nc2nnc(-c3ccncc3)s2)cc1`: the inhibition was 59.6% (active) in experiment [1], 103% in experiment [2] and 114% in experiment [3].
Taken in the same sequence, the figures for `C#CCN(C[C@@H]1[C@@H](OC(=O)NC2CC2)[C@@H](OC(=O)NC2CC2)Cn2c(=O)ccc(=O)n21)S(=O)(=O)c1ccc(C)cc1` were 61.6% (active), 102% and 111%.
In the case of `Cc1ccc(Cc2c(-c3ccco3)nc3ccc(Cl)cn23)cc1`, the inhibition in experiment [1] was -82.3% (inactive).
In the case of `Cc1cccc2sc(N(CCCN(C)C)C(=O)CCS(=O)(=O)c3ccccc3)nc12`, the inhibition in [1] was 84.3% (active); in experiment [4], 22.5% (inactive); in experiment [5] it was 98.9% (active); in [2], 98.4%; in [3], 102%.
On to `C=C1C(=O)[C@]23C[C@H]1CCC2[C@@]1(C)C(C[C@@H]3O)[C@](C)(C(=O)O)CC[C@@H]1O` (stereo partly drawn), for which the inhibition in [1] is 83% (active); in [2] it was 97.1%; in [3], 104%.
As for `CCc1ccc2c(c1)Sc1ccccc1CC2N1CCN(C)CC1` (stereo not drawn), the inhibition in experiment [6] and in experiment [7] was 102% in each case.
For `Cc1ccc(C2=NC(=O)/C(=C/c3cc(O)c(O)c(Br)c3)S2)cc1`, the values for the inhibition in experiment [6] and in experiment [7] were 88.6% and 79.4%, respectively.
On the same counts, the results for `Cc1cccc(NC(=O)CSc2nc3ccccc3c3nc(CCc4c(C)n[nH]c4C)nn23)c1` are 97.9% and 95.8%.
For `COc1cccc(Nc2nc(C(N)Cc3ccccc3)cs2)n1` (stereo not drawn), the inhibition in experiment [6] came to 97.8%; in experiment [7], 99.1%.
Taken in the same sequence, the figures for `Cc1cccc(CN2C(=O)[C@H]3Cc4c([nH]c5ccccc45)C(C)(C)N3C2=O)c1` were 97.5% and 101%.
On the same counts, the results for `COc1ccc(-c2cc(C(=O)N(C)Cc3ccccc3F)c3ccccc3n2)cc1OC` are 97.1% and 94.9%.
For `COc1cccc(C(=O)O/N=C(\N)c2ccccn2)c1`, the results for the inhibition in [6] and in experiment [7] were 102% and 95.8%, respectively.
Taken in the same sequence, the figures for `CCCCCCCn1c(=N)n(CC(O)c2ccco2)c2ccccc21` (stereo not drawn) were 101% and 99.1%.
For the compound `Cc1nn(-c2ccccc2)c(Cl)c1/C=N/NC(=O)c1nn(C)cc1[N+](=O)[O-]`, the inhibition in [1] was 14.2% (inactive). Further, the activity in experiment [8] came to 40.9%; in experiment [9] it was 46.5%.
With `CCOC(=O)c1ccc2ncc(C(=O)OCC)c(NCCN(C)C)c2c1`, the inhibition is 73% in experiment [6] and 77.3% in [7].
Turning to `COc1cc(NC(=O)Nc2nc(C(N)CCc3ccccc3)cs2)cc(OC)c1OC` (stereo not drawn), the inhibition in [6] came to 99.2%; in experiment [7], 97.7%.
On the same counts, the results for `CCOC(=O)c1c(NC(=O)CSc2nnnn2-c2ccccc2OCC)sc2c1CC(C)(C)NC2(C)C` are 98.8% and 102%.
Taken in the same sequence, the figures for `COc1ccc(N(Cc2cc3cc(OC)ccc3[nH]c2=O)S(=O)(=O)c2ccc(NC(C)=O)cc2)cc1` were 89.7% and 89.7%.
In the case of `N#Cc1c(N)nc(SCc2ccncc2)c(C#N)c1-c1cccs1`, the inhibition in [6] came to 94.6%; in [7], 99.2%.
With `COc1ccccc1NC(=O)c1cc(-c2cc(OC)c(OC)c(OC)c2)nc2ccccc12`, the inhibition in [6] was 47.9%; in experiment [7], 50.1% [run 2, dose range 1, at 50 µM].
Take `CC(NS(=O)(=O)OCC(Cl)(Cl)Cl)c1ccc(C(C)(C)C)cc1` (stereo not drawn): the inhibition worked out at 101% in [6] and 97.9% in experiment [7].
Taken in the same sequence, the figures for `COc1ccc(CNC(=O)Nc2nc(C(N)Cc3ccc(F)cc3)cs2)cc1` (stereo not drawn) were 102% and 101%.
On the same counts, the results for `Cc1ccc(C)c(CN2CCC(CNC(=O)Nc3ccc(F)c(Cl)c3)CC2)c1` are 102% and 101%.
Taken in the same sequence, the figures for `CS(=O)(=O)c1ccc(C(=O)NCCN2C(=O)S/C(=C\c3cccnc3)C2=O)cc1[N+](=O)[O-]` were 102% and 99.2%.
Take `COc1ccc(-n2cc(CNC3CCN(C)CC3)c(-c3cccc(F)c3)n2)cc1`: the inhibition in experiment [6] stood at 100%; in experiment [7], 101%.
With `Fc1ccc([C@@H]2CCNC[C@H]2COc2ccc3c(c2)OCO3)cc1`, the inhibition in experiment [6] turned out to be 102%; in experiment [7], 101%.
Taken in the same sequence, the figures for `Cc1c(C(=O)Nc2ccc(S(=O)(=O)N(C)C3CCN(C)CC3)cc2)oc2c(Cl)cccc12` were 102% and 99.1%.
Consider `Cc1cc(C)c2sc(N(CCCN(C)C)C(=O)c3ccc(S(=O)(=O)N(C)Cc4ccccc4)cc3)nc2c1`, for which the figures for the inhibition in experiment [6] and in experiment [7] were 98.7% and 101%, respectively.
On to `C[C@@H]1[C@H]2[C@@H]3CC[C@@H](C3)[C@H]2CN[C@H]1c1cn(Cc2ccccc2)c2ccccc12`, for which the values for the inhibition in [6] and in experiment [7] were 99.2% and 102%, respectively.
For `COC(=O)c1ccccc1-c1ccc(/C=N/Nc2nc(N3CCCC3)nc(N3CCCC3)n2)o1`, the values for the inhibition in experiment [6] and in experiment [7] were 100% and 102%, respectively.
On the same counts, the results for `COC(=O)c1ccc(CNC(=O)Cn2cnc3c(NCc4ccccc4)ncnc32)cc1` are 97.3% and 74.3%.
On the same counts, the results for `O=C1C(Cl)=C(Nc2ccc(O)cc2)C(=O)c2ccccc21` are 102% and 101%.
On the same counts, the results for `COC(=O)c1cn(NC(=O)c2cc([N+](=O)[O-])ccc2F)c(=O)c2ccccc12` are 95.3% and 94%.

Source of the values: PubChem BioAssay.
